In PubChem BioAssay (NCI) one finds growth data, which are given here for seven compounds.

Common to all, as to assay: NCI-60 one-dose screen, 48 h (100 = growth as untreated, 0 = no growth, -100 = all killed)
Assay [1] concerns NCI-H23 lung. As to conditions: 10 µM unless noted.
In assay [2] the test system is NCI-H226 lung. As to conditions: 10 µM unless noted.
The subject of assay [3] is NCI-H322M lung. As to conditions: 10 µM unless noted.
Assay [4] has as its system HOP-62 NSCLC. As to conditions: 10 µM unless noted.
In assay [5] the test system is NCI-H460 lung. As to conditions: 10 µM unless noted.
Assay [6] concerns HOP-92 NSCLC. As to conditions: 10 µM unless noted.
Assay [7] concerns NCI-H522 lung. As to conditions: 10 µM unless noted.
Assay [8] has as its system A549/ATCC NSCLC. As to conditions: 10 µM unless noted.
The subject of assay [9] is 786-0 renal. As to conditions: 10 µM unless noted.
The subject of assay [10] is DU-145 prostate. As to conditions: 10 µM unless noted.
The test system of assay [11] is MALME-3M melanoma. As to conditions: 10 µM unless noted.
Assay [12] concerns MDA-MB-231 breast. As to conditions: 10 µM unless noted.
The test system of assay [13] is RXF 393 renal. As to conditions: 10 µM unless noted.
The test system of assay [14] is SF-268 CNS. As to conditions: 10 µM unless noted.
Assay [15] deals with SF-295 CNS. As to conditions: 10 µM unless noted.
In assay [16] the test system is SF-539 CNS. As to conditions: 10 µM unless noted.
Assay [17] relates to M14 melanoma. As to conditions: 10 µM unless noted.
Assay [18] deals with K-562 leukemia. As to conditions: 10 µM unless noted.
Assay [19] relates to UACC-257 melanoma. As to conditions: 10 µM.
For assay [20], the system named is COLO 205 colon. As to conditions: 10 µM unless noted.

SMILES strings stand for the structures. The panel holds about 83,000 compounds, 20% with a hit somewhere; the sample as a whole holds those more often.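 Single-concentration screen, 48 h exposure, 96-well plates. Endpoint: percent growth. Below 10 = active.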 Values without a mark were called inactive. Activity calls are given as the source filed them.

Consider `COCCOc1ccc(-c2csc(NC(C)=O)n2)cc1NS(=O)(=O)c1cccc2c(N(C)C)cccc12`, for which the growth in assay [1] was 104%; in assay [2] it was 84.9%; in assay [3], 92.6%; in assay [4], 102%; in assay [5] it was 100%; in [6] it was 58.6%. Besides, the growth is 85.2% in assay [7]; 98.3% in assay [8]; 95.8% in [9]; 98.3% in assay [10]; 83.9% in assay [11]; 80.2% in assay [12]. Further, the growth is 91.7% in assay [13]; 96.2% in assay [14]; 95.9% in [15]; 90.9% in assay [16]; 94% in [17].

Regarding `COc1ccc(Cn2cc3c(c2-c2cc(OC)c(OC)c(OC)c2)CCCc2cnoc2-3)cc1N`, the growth in [1] was 47.1%; in assay [2], 66.9%; in [3] it was 46.3%; in [4], 51.1%; in [5], 11.5%; in assay [6], 65.3%. Also, the growth in assay [7] was 12.5%; in assay [8] it was 43%; in assay [9], 38.1%; in assay [10], 17.2%; in assay [18] it was 20.3%; in [11], 54.9%. Moreover, the growth in assay [12] is 35.2%; in [13] it was -5.39% (active); in assay [14], 58%; in assay [15] it was 0% (active); in assay [16], 1.95% (active); in [19], 90.3%. For the same compound, the growth in assay [17] is 0.685% (active).

Consider `CC(=O)NC(C)(C)C(=O)N1CCC[C@H]1C(=O)NC(C)(C)C(=O)N[C@@H](C)C(=O)NC(C)(C)C(=O)N[C@@H](C)C(=O)N[C@@H](CCC(N)=O)C(=O)NC(C)(C)C(=O)N[C@H](C(=O)NC(C)(C)C(=O)NCC(=O)N[C@@H](CC(C)C)C(=O)NC(C)(C)C(=O)N1CCC[C@H]1C(=O)N[C@H](C(=O)NC(C)(C)C(=O)NC(C)(C)C(=O)N[C@@H](CCC(N)=O)C(=O)N[C@@H](CCC(N)=O)C(=O)N[C@H](CO)Cc1ccccc1)C(C)C)C(C)C`, for which the growth is 41% [4.25 µM] in assay [1]; 57.2% [4.25 µM] in assay [2]; 97.3% [4.25 µM] in [3]; 60.6% [4.25 µM] in assay [4]; 74.1% [4.25 µM] in assay [5]; 60% [4.25 µM] in assay [6]. In addition, the growth in assay [7] is 48% [4.25 µM]; in assay [8] it was 49.4% [4.25 µM]; in [9], 97.4% [4.25 µM]; in [10], 62.9% [4.25 µM]; in [18] it was 42.8% [4.25 µM]; in assay [11], 57.1% [4.25 µM]. For the same compound, the growth is 77.7% [4.25 µM] in assay [12]; 82.7% [4.25 µM] in [13]; 64.3% [4.25 µM] in assay [14]; 55.1% [4.25 µM] in assay [15]; 62.2% [4.25 µM] in assay [16]; 68.5% [4.25 µM] in assay [17].

With `C#CCOc1ccc(C(Nc2ccc(OC)cc2)c2nnnn2C2CCCCC2)cc1` (configuration not stated), the growth in assay [1] is 99.8%; in assay [2] it was 101%; in [3], 97.3%; in [4], 98.9%; in assay [5], 103%; in [6], 93.9%. Moreover, the growth was 89.3% in assay [7]; 92.2% in [8]; 95.5% in [9]; 109% in [10]; 94.4% in [18]; 98.5% in assay [11]. In addition, the growth is 86.6% in assay [12]; 114% in assay [13]; 102% in assay [14]; 100% in [15]; 104% in assay [16]; 102% in assay [19]. The growth in assay [17] was 97.2%.

On to `COc1ccc(-c2oc3cc(O)cc(O)c3c(=O)c2OC)cc1O`, for which the growth is 25.7% in assay [1]; 73.6% in [2]; 41.2% in assay [3]; 29.1% in assay [4]; 8.84% (active) in [5]; 41.2% in [6]. For the same compound, the growth is -21% (active) in [7]; 38% in assay [8]; 38.8% in assay [9]; 15.7% in assay [10]; 68.8% in assay [11]; 32.7% in assay [12]. Further, the growth in assay [13] was -29.9% (active); in assay [14] it was 45.2%; in assay [15] it was -24.1% (active); in assay [16], -34.6% (active); in assay [19], 78.8%; in assay [17], 28.3%.

Turning to `COCCOc1ccc(-c2csc(NC(=O)CN3CCN(CCO)CC3)n2)cc1NS(=O)(=O)c1cccc2c(N(C)C)cccc12`, the growth in assay [1] was 78%; in assay [2] it was 70.9%; in [3], 68.4%; in [4], 81%; in assay [5], 98.2%; in [6] it was 13.3%. Moreover, the growth in [7] is 24.1%; in assay [8] it was 92%; in assay [9], 37.1%; in [20], 69.8%; in assay [10], 92.5%; in assay [11], 40.1%. For the same compound, the growth is 79.3% in [12]; 65.1% in [13]; 90.5% in assay [14]; 70.3% in assay [15]; 61.9% in [16]; -71.7% (active) in assay [17].

In the case of `CC[C@@](C)(NC(=O)C(C)(C)NC(=O)[C@@H](NC(=O)[C@@H]1CCCN1C(=O)C(C)(C)NC(=O)[C@H](CC(C)C)NC(=O)CNC(=O)C(C)(C)NC(=O)[C@@H](NC(=O)C(C)(C)NC(=O)[C@H](CCC(N)=O)NC(=O)[C@H](C)NC(=O)C(C)(C)NC(=O)[C@H](C)NC(=O)C(C)(C)NC(=O)[C@@H]1CCCN1C(=O)C(C)(C)NC(C)=O)C(C)C)C(C)C)C(=O)N[C@@H](CCC(N)=O)C(=O)N[C@@H](CCC(N)=O)C(=O)N[C@H](CO)Cc1ccccc1`, the growth was 14.9% [4.25 µM] in assay [1]; 61.3% [4.25 µM] in assay [2]; 58.4% [4.25 µM] in assay [3]; 51.9% [4.25 µM] in [4]; 39.4% [4.25 µM] in [5]; -13.3% [4.25 µM] (active) in [6]. The growth in [7] is -1.04% [4.25 µM] (active); in assay [8], 50.1% [4.25 µM]; in [9] it was 77.2% [4.25 µM]; in assay [10], 30.9% [4.25 µM]; in assay [18], 29.1% [4.25 µM]; in assay [11] it was -21.3% [4.25 µM] (active). Besides, the growth in assay [12] was 32.4% [4.25 µM]; in assay [13], 29.1% [4.25 µM]; in [14] it was 31.6% [4.25 µM]; in [15] it was 86.6% [4.25 µM]; in assay [16], 28.7% [4.25 µM]; in [17], 65.9% [4.25 µM].
